The results in this text go back to PubChem BioAssay (EPA / NIEHS).

Test [1] in a line: APR_HepG2_CellCycleArrest_24hr: Apredica 24-hour HepG2 Assay for Cell Cycle Arrest (AID 2282905).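 Also: cell cycle arrest scored as ratio of 2N to 4N nuclear DNA content.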 The note with it: imaging, actives raise or lower the signal. In short, it runs like this:
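Compounds at 0.39–200 uM (0.5% DMSO) for 24 h, then fixed and Hoechst 33342 stained. Cell-cycle analysis of nuclear DNA content by high-content imaging, fitted bidirectionally versus DMSO.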

A short description of test [2]: APR_HepG2_StressKinase_1hr: Apredica 1-hour HepG2 Assay for Stress Kinase (AID 2282906). The note with it: HepG2 stress kinase (phospho-c-Jun) imaging, actives raise or lower the signal. Summed up:
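HepG2 cells dosed 0.39-200 uM (0.5% DMSO) for 1 h, then formaldehyde-fixed. Stress kinase read by phospho-c-Jun immunofluorescence using high-content imaging; bidirectional fit vs DMSO.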

Test [3] can be described thus: APR_HepG2_MicrotubuleCSK_24hr: Apredica 24-hour HepG2 Assay for Microtubule CSK Stabilty (AID 2282909). As to conditions: HepG2 microtubule cytoskeleton imaging, actives raise or lower the signal. Summed up: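 HepG2 cells were treated 24 hr with compound at 0.39–200 uM in duplicate (0.5% DMSO final), then fixed and permeabilized. Alpha-tubulin immunofluorescence was imaged by high-content microscopy, with bidirectional fitting against DMSO and taxol as positive control.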

The nature of test [4]: APR_HepG2_MitoticArrest_24hr: Apredica 24-hour HepG2 Assay for Mitotic Arrest (AID 2282910). The note with it: high-content imaging, actives raise or lower the signal. Summed up:
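Compounds are dosed onto HepG2 cells across ten concentrations up to 200 uM for 24 hr. Cells are then fixed in 3.7% formaldehyde, permeabilised, and labelled for phospho-histone H3 and nuclei; images are scored by cell cycle analysis and fitted bidirectionally relative to DMSO.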

The nature of test [5]: APR_HepG2_MitoMembPot_24hr: Apredica 24-hour HepG2 Assay for Mitochondrial Membrane Potential (AID 2282911). The note with it: imaging, actives raise or lower the signal. In short, it runs like this:
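HepG2 cells exposed 24 h to 0.39–200 uM compounds in duplicate, 0.5% v/v DMSO final. MitoTracker Red CMXRos 250 nM loaded 30 min before formaldehyde fixation; high-content imaging at 20x, bidirectional fit versus DMSO.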

The nature of test [6]: APR_HepG2_MitoMass_24hr: Apredica 24-hour HepG2 Assay for Mitochondrial Mass (AID 2282912). The note with it: high-content imaging, actives raise or lower the signal. In short, it runs like this: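 HepG2 cells exposed 24 hr to 0.39–200 uM compound, 0.5% v/v DMSO, in duplicate. Stained before fixation with 250 nM MitoTracker Red CMXRos for 30 min, then imaged at 20x with Hoechst nuclei. Fitted in both directions against DMSO.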

A short description of test [7]: APR_HepG2_p53Act_24hr: Apredica 24-hour HepG2 Assay for p53 Activation (AID 2282913).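 Also: p53 protein immunofluorescence averaged per cell in HepG2 with Hoechst nuclei.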 The note with it: high-content imaging, actives raise or lower the signal. In short, it runs like this: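 HepG2 cells exposed 24 h to compounds at 0.39–200 uM in duplicate, 0.5% v/v DMSO final; fixed, permeabilized, stained with anti-p53 antibody and Hoechst 33342; fluorescence imaging; bidirectional curve fit versus DMSO.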

The nature of test [8]: APR_HepG2_CellLoss_72hr: Apredica 72-hour HepG2 Assay for Cell Loss (AID 2282915). As to conditions: high-content imaging. Summed up: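 Cell number comes from Hoechst 33342-labelled nuclei, imaged at 20x after 3.7% formaldehyde fixation. Dosing was 0.39–200 uM, ten concentrations in duplicate, 0.5% DMSO final, for 72 h. Bidirectional fit relative to DMSO baseline.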
Test [9] is described as follows: APR_HepG2_P-H2AX_72hr: Apredica 72-hour HepG2 Assay for H2AX Phosphorylation (AID 2282916).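 Also: phospho-histone H2A.x immunostain intensity per cell marking DNA damage.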 The note with it: imaging, actives raise or lower the signal. In short, it runs like this: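 HepG2 cells treated 72 h at 0.39–200 uM, 0.5% DMSO final, duplicates. Formaldehyde-fixed, Triton-permeabilised, immunostained for phospho-H2A.x with Hoechst; fluorescence imaged at 20x, bidirectional fit versus DMSO.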

A short description of test [10]: APR_HepG2_MitoMembPot_72hr: Apredica 72-hour HepG2 Assay for Mitochondrial Membrane Potential (AID 2282917). As to conditions: imaging, actives raise or lower the signal. In short, it runs like this:
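Membrane potential read by MitoTracker Red CMXRos (250 nM, 30 min, pre-fixation) fluorescence imaging of HepG2 after 72 hr exposure. Ten concentrations, 0.39–200 uM, duplicate wells, 0.5% DMSO; fitted in both directions against DMSO baseline.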

The nature of test [11]: APR_HepG2_MitoticArrest_72hr: Apredica 72-hour HepG2 Assay for Mitotic Arrest (AID 2282918). As to conditions: high-content imaging, actives raise or lower the signal. Summed up: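 HepG2 cells treated 72 h at 0.39–200 uM, 0.5% DMSO final; formaldehyde-fixed, stained with Hoechst 33342 and phospho-histone H3 antibody, imaged by high-content fluorescence; bidirectional fit versus DMSO.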

Test [12] in a line: APR_HepG2_MicrotubuleCSK_72hr: Apredica 72-hour HepG2 Assay for Microtubule CSK Stabilty (AID 2282919). The note with it: HepG2 microtubule cytoskeleton, high-content imaging, actives raise or lower the signal. In short, it runs like this:
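Read-out is tubulin fluorescence intensity from high-content imaging of HepG2 cells, with nuclei identified by Hoechst 33342. Treatment lasts 72 h at 0.39–200 uM, and curves are fitted bidirectionally against the DMSO negative control.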

Test [13] is described as follows: APR_HepG2_P-H2AX_24hr: Apredica 24-hour HepG2 Assay for H2AX Phosphorylation (AID 2282920). As to conditions: high-content imaging, actives raise or lower the signal. Summed up: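 HepG2 cells dosed 24 h at 0.39–200 uM (10 points, duplicate, 0.5% DMSO final). Formaldehyde-fixed and permeabilized, then immunostained for phospho-H2A.x with Hoechst. Fluorescence quantified by high-content imaging, fitted bidirectionally versus DMSO.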

Test [14] in a line: APR_HepG2_StressKinase_72hr: Apredica 72-hour HepG2 Assay for Stress Kinase (AID 2282921). The note with it: HepG2 stress kinase (phospho-c-Jun) imaging, actives raise or lower the signal. Summed up:
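HepG2 cells treated 72 hr with 0.39–200 uM compound, 0.5% v/v DMSO, duplicate wells. After formaldehyde fixation and Triton permeabilization, stained with anti-phospho-c-Jun (1:500) and Cy3 secondary, imaged at 20x. Fitted in both directions against DMSO.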

The nature of test [15]: APR_HepG2_StressKinase_24hr: Apredica 24-hour HepG2 Assay for Stress Kinase (AID 2282922). The note with it: HepG2 stress kinase (phospho-c-Jun) imaging, actives raise or lower the signal. In short, it runs like this:
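HepG2, 24 hr dosing, 0.39–200 uM in duplicate, 0.5% DMSO; formaldehyde fix (3.7%), 0.5% Triton X-100; anti-phospho-c-Jun + Cy3 secondary, Hoechst counterstain; ArrayScan imaging; bidirectional curve fit vs DMSO baseline.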

The nature of test [16]: APR_HepG2_p53Act_72hr: Apredica 72-hour HepG2 Assay for p53 Activation (AID 2282923).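 Also: average cellular p53 protein immunofluorescence intensity in HepG2 cells.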 As to conditions: high-content imaging, actives raise or lower the signal. Summed up:
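HepG2 cells exposed 72 h to 0.39–200 uM in 0.5% DMSO, duplicates. Fixed, permeabilized cells immunostained for p53 (Cy5) with Hoechst; imaged at 20x, fluorescence analyzed bidirectionally against DMSO.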

A short description of test [17]: APR_HepG2_MitoMass_72hr: Apredica 72-hour HepG2 Assay for Mitochondrial Mass (AID 2282924).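 Also: MitoTracker Red CMXRos stain intensity per cell imaged as mitochondrial mass.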 The note with it: high-content imaging, actives raise or lower the signal. In short, it runs like this: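 HepG2, 72 hr cmpd, 10 conc 0.39–200 uM in dup, DMSO 0.5% v/v. MitoTracker Red CMXRos 250 nM 30 min pre-fix; formaldehyde 3.7% fix 30 min RT. HCS imaging, gain/loss fit vs DMSO.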

The nature of test [18]: APR_HepG2_CellCycleArrest_72hr: Apredica 72-hour HepG2 Assay for Cell Cycle Arrest (AID 2282914). The note with it: high-content imaging, actives raise or lower the signal. Summed up:
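HepG2 cells exposed 72 h in duplicate to 0.39–200 uM compound, 0.5% DMSO final. Formaldehyde-fixed, Hoechst 33342-stained nuclei imaged at 20x, six fields per well; DNA content per valid cell quantified by cell-cycle image analysis, bidirectional fit versus DMSO.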

Active and inactive are the calls of the source. The calls were made as follows: active = hit-call score of the fitted dose curve at least 0.9, where 1 is the maximum; inactive = score below 0.9.

Turning to `N#Cc1cc(Br)c(O)c(Br)c1`, the outcome in [1], in test [2], in test [3], in test [4], in test [6] and in [7] was inactive. Further, the compound was classed as inactive in [9], in test [10], in test [11], in test [12], in [13] and in test [14]. Besides, the result in test [15], in [16] and in test [17] was inactive. For the same compound, the concentration at half-maximal activity (AC50) is 89.4 µM (active) in [5] and 101 µM (active) in test [8].

On to `O=C(Nc1ccccc1)Nc1ccnc(Cl)c1`, for which the concentration at half-maximal activity (AC50) in test [1] is 69.9 µM (active); in [3], 84.5 µM (active); in test [6], 108 µM (active); in test [8] it was 53.8 µM (active); in test [10] it was 3.46 µM (active); in test [12], 32.5 µM (active). For the same compound, the outcome in test [2], in test [4], in test [5], in test [7], in [9] and in test [11] was inactive. In addition, the outcome in test [13], in test [14], in test [15], in [16] and in test [17] was inactive.

For the compound `CC(C)C1(C)N=C(c2nc3ccccc3cc2C(=O)O)NC1=O` (stereo not given), the result in [1], in [2], in test [3], in test [4], in test [5] and in test [6] was inactive. The compound was classed as inactive in test [7], in test [8], in test [9], in test [10], in test [11] and in test [12]. Besides, the outcome in [13], in [14], in [15], in [16] and in [17] was inactive.

On to `CCOc1cc(Oc2ccc(C(F)(F)F)cc2Cl)ccc1[N+](=O)[O-]`, for which the call in test [1], in test [2], in test [3], in test [4], in test [5] and in test [6] was inactive. Also, the result in test [7], in test [9], in [10], in [13], in test [14] and in test [15] was inactive. The compound was called inactive in [16] and in test [17]. The half-maximal activity concentration (AC50) is 31.5 µM (active) in test [8], 45 µM (active) in test [11] and 19.8 µM (active) in [12].

As for `Cc1ccc(-c2c(Cl)nc(C#N)n2S(=O)(=O)N(C)C)cc1`, the outcome in test [1], in test [2], in test [3], in test [4], in [6] and in [7] was inactive. The call in test [10], in [11], in [13], in [14], in test [15] and in test [16] was inactive. Moreover, the compound was called inactive in [17]. For the same compound, the AC50 in test [5] was 78.1 µM (active); in test [8], 65.4 µM (active); in test [9] it was 104 µM (active); in test [12], 65.3 µM (active).

Consider `CCCCOC(=O)c1ccccc1C(=O)OCCCC`, for which the compound was called inactive in [1], in test [2], in [3], in [4], in test [5] and in test [6]. Also, the result in [7], in test [18], in [8], in test [9], in [10] and in test [11] was inactive. Further, the compound was classed as inactive in [12], in test [13], in [14], in test [15], in test [16] and in [17].

Consider `CNC(=O)ON=CC(C)(C)SC`, for which the outcome in [1], in test [2], in test [3], in test [4], in [5] and in test [6] was inactive. The outcome in test [7], in [8], in test [9], in test [10], in [11] and in test [12] was inactive. Also, the call in test [13], in test [14], in [15], in [16] and in test [17] was inactive.
